± gives the standard deviation.
Legend:
Test in all cases: peptide microarray binding signal (635 nm), min-max normalized on array (fraction of array maximum); higher = stronger binding
Conditions in all cases: peptide region: H4 16-28
[1] = target: T1, HaloTag-ATRX ADD domain (163-292)
T1 chain: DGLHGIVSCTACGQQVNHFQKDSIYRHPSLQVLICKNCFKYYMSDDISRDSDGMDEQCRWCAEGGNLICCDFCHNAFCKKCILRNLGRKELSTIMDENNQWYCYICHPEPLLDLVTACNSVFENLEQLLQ
Outline: (§1)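 Within each library, mean intensities of triplicate spots were min-max scaled to give the binding signal. The spots were histone 13-mer peptide–cellulose conjugates on nitrocellulose with a Cy3 tracer, blocked overnight at 4°C. They were then probed for 1 h at 4°C using biotin-labelled HaloTag reader fusions (10 nM to 1 μM) with streptavidin-Alexa Fluor 647 or rabbit histone antibodies (1:10,000 to 1:2,000) with anti-rabbit Alexa 647, and scanned at 635 nm for signal and 532 nm for misprints on an Axon GenePix 4000B.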

[2] = target: HaloTag-ING2 PHD (mouse Ing2 200-280)
Outline: as §1

[3] = target: anti-H3K4me3 antibody ab8580
Outline: as §1

[4] = target: anti-H3K9me3 antibody ab8898
Outline: as §1

[5] = peptide modifications: H4R19cit H4K20ac, binder concentration: 1:2,000 dilution
[6] = peptide modifications: H4R19cit H4K20ac, binder concentration: 1:10,000 dilution
[7] = peptide modifications: H4R19cit H4K20me1, binder concentration: 1:2,000 dilution
[8] = peptide modifications: H4R19cit H4K20me1, binder concentration: 1:10,000 dilution
[9] = binder concentration: 1:2,000 dilution
[10] = peptide modifications: H4R19cit H4K20me2, binder concentration: 1:2,000 dilution
[11] = peptide modifications: H4R19cit H4K20me2, binder concentration: 1:10,000 dilution
[12] = peptide modifications: H4R19me1 H4K20ac, binder concentration: 1:2,000 dilution
[13] = peptide modifications: H4R19me1 H4K20ac, binder concentration: 1:10,000 dilution
[14] = peptide modifications: H4K20me1, binder concentration: 1:2,000 dilution
[15] = peptide modifications: H4K20ac, binder concentration: 1:2,000 dilution
[16] = peptide modifications: H4K20me3, binder concentration: 1:2,000 dilution
[17] = peptide modifications: H4R19me2a H4K20ac, binder concentration: 1:2,000 dilution
[18] = peptide modifications: H4R19me2a H4K20ac, binder concentration: 1:10,000 dilution
[19] = peptide modifications: H4R19me1 H4K20me3, binder concentration: 1:2,000 dilution
[20] = peptide modifications: H4R19me1 H4K20me3, binder concentration: 1:10,000 dilution
[21] = peptide modifications: H4R19me2a H4K20me3, binder concentration: 1:2,000 dilution
[22] = peptide modifications: H4R19me2a H4K20me3, binder concentration: 1:10,000 dilution

## KRHRKVLRDNIQG [H4 16-28 K R H Rcit Kac V L R D N I Q G]
[1]; peptide modifications: H4R19cit H4K20ac, binder concentration: 50 nM
  peptide microarray binding signal: 0.00511 ± 4.9e-05
[1]; peptide modifications: H4R19cit H4K20ac, binder concentration: 500 nM
  peptide microarray binding signal: 0.00829 ± 0.00052
[2]; peptide modifications: H4R19cit H4K20ac, binder concentration: 10 nM
  peptide microarray binding signal: 0.00633 ± 0.0001
[2]; peptide modifications: H4R19cit H4K20ac, binder concentration: 100 nM
  peptide microarray binding signal: 0.0106 ± 0.00059
[3]; [5]
  peptide microarray binding signal: 0.000736 ± 6.2e-05
[3]; [6]
  peptide microarray binding signal: 0.00137 ± 1.3e-05
[4]; [5]
  peptide microarray binding signal: 0.0004832 ± 4.6e-06
[4]; [6]
  peptide microarray binding signal: 0.00196 ± 3.7e-05

## KRHRKVLRDNIQG [H4 16-28 K R H Rcit Kme V L R D N I Q G]
[1]; peptide modifications: H4R19cit H4K20me1, binder concentration: 50 nM
  peptide microarray binding signal: 0.00693 ± 7.8e-05
[1]; peptide modifications: H4R19cit H4K20me1, binder concentration: 500 nM
  peptide microarray binding signal: 0.00933 ± 0.00036
[2]; peptide modifications: H4R19cit H4K20me1, binder concentration: 10 nM
  peptide microarray binding signal: 0.0107 ± 0.00018
[2]; peptide modifications: H4R19cit H4K20me1, binder concentration: 100 nM
  peptide microarray binding signal: 0.0139 ± 0.00037
[3]; [7]
  peptide microarray binding signal: 0.00145 ± 4.8e-05
[3]; [8]
  peptide microarray binding signal: 0.002853 ± 2.4e-05
[4]; [7]
  peptide microarray binding signal: 0.000785 ± 4.4e-05
[4]; [8]
  peptide microarray binding signal: 0.002479 ± 2.2e-05

## KRHRKVLRDNIQG [H4 16-28 K R H R K V L R D N I Q G]
[1]; binder concentration: 500 nM
  peptide microarray binding signal: 0.000238 ± 2.5e-06
[2]; binder concentration: 100 nM
  peptide microarray binding signal: 0.000354 ± 4.1e-06
[3]; [9]
  peptide microarray binding signal: 0.000132 ± 1.5e-06
[4]; [9]
  peptide microarray binding signal: 6.04e-05 ± 2.7e-06

## KRHRKVLRDNIQG [H4 16-28 K R H Rcit Kme2 V L R D N I Q G]
[1]; peptide modifications: H4R19cit H4K20me2, binder concentration: 50 nM
  peptide microarray binding signal: 0.00351 ± 7.6e-05
[1]; peptide modifications: H4R19cit H4K20me2, binder concentration: 500 nM
  peptide microarray binding signal: 0.007572 ± 7.1e-05
[2]; peptide modifications: H4R19cit H4K20me2, binder concentration: 10 nM
  peptide microarray binding signal: 0.00812 ± 0.00016
[2]; peptide modifications: H4R19cit H4K20me2, binder concentration: 100 nM
  peptide microarray binding signal: 0.0181 ± 0.00075
[3]; [10]
  peptide microarray binding signal: 0.0008306 ± 7.4e-06
[3]; [11]
  peptide microarray binding signal: 0.0016
[4]; [10]
  peptide microarray binding signal: 0.000483 ± 9.2e-06
[4]; [11]
  peptide microarray binding signal: 0.001211 ± 1.2e-05

## KRHRKVLRDNIQG [H4 16-28 K R H Rme Kac V L R D N I Q G]
[1]; peptide modifications: H4R19me1 H4K20ac, binder concentration: 50 nM
  peptide microarray binding signal: 0.00448 ± 0.00018
[1]; peptide modifications: H4R19me1 H4K20ac, binder concentration: 500 nM
  peptide microarray binding signal: 0.00967 ± 0.0016
[2]; peptide modifications: H4R19me1 H4K20ac, binder concentration: 10 nM
  peptide microarray binding signal: 0.00627 ± 0.00047
[2]; peptide modifications: H4R19me1 H4K20ac, binder concentration: 100 nM
  peptide microarray binding signal: 0.00609 ± 0.00066
[3]; [12]
  peptide microarray binding signal: 0.00468 ± 0.0037
[3]; [13]
  peptide microarray binding signal: 0.00137 ± 1.3e-05
[4]; [12]
  peptide microarray binding signal: 0.000287 ± 2.9e-06
[4]; [13]
  peptide microarray binding signal: 0.001557 ± 1.5e-05

## KRHRKVLRDNIQG [H4 16-28 K R H R Kme V L R D N I Q G]
[1]; peptide modifications: H4K20me1, binder concentration: 500 nM
  peptide microarray binding signal: 0.000143
[2]; peptide modifications: H4K20me1, binder concentration: 100 nM
  peptide microarray binding signal: 0.000283
[3]; [14]
  peptide microarray binding signal: 7.55e-05 ± 8.5e-07
[4]; [14]
  peptide microarray binding signal: 4.53e-05

## KRHRKVLRDNIQG [H4 16-28 K R H R Kac V L R D N I Q G]
[1]; peptide modifications: H4K20ac, binder concentration: 500 nM
  peptide microarray binding signal: 0.000524 ± 1.1e-05
[2]; peptide modifications: H4K20ac, binder concentration: 100 nM
  peptide microarray binding signal: 0.000354 ± 4.1e-06
[3]; [15]
  peptide microarray binding signal: 0.000529 ± 9.8e-05
[4]; [15]
  peptide microarray binding signal: 3.02e-05 ± 3.4e-07

## KRHRKVLRDNIQG [H4 16-28 K R H R Kme3 V L R D N I Q G]
[1]; peptide modifications: H4K20me3, binder concentration: 500 nM
  peptide microarray binding signal: 0.000667 ± 3.7e-05
[2]; peptide modifications: H4K20me3, binder concentration: 100 nM
  peptide microarray binding signal: 7.09e-05 ± 1.5e-06
[3]; [16]
  peptide microarray binding signal: 0.000982 ± 0.00023
[4]; [16]
  peptide microarray binding signal: 1.51e-05 ± 1.7e-07

## KRHRKVLRDNIQG [H4 16-28 K R H Rme2a Kac V L R D N I Q G]
[1]; peptide modifications: H4R19me2a H4K20ac, binder concentration: 50 nM
  peptide microarray binding signal: 0.003699 ± 3e-05
[1]; peptide modifications: H4R19me2a H4K20ac, binder concentration: 500 nM
  peptide microarray binding signal: 0.006
[2]; peptide modifications: H4R19me2a H4K20ac, binder concentration: 10 nM
  peptide microarray binding signal: 0.00871 ± 0.00039
[2]; peptide modifications: H4R19me2a H4K20ac, binder concentration: 100 nM
  peptide microarray binding signal: 0.0218 ± 0.0012
[3]; [17]
  peptide microarray binding signal: 0.000774 ± 2.5e-05
[3]; [18]
  peptide microarray binding signal: 0.00171 ± 3.3e-05
[4]; [17]
  peptide microarray binding signal: 0.0004379 ± 4.2e-06
[4]; [18]
  peptide microarray binding signal: 0.001211 ± 1.2e-05

## KRHRKVLRDNIQG [H4 16-28 K R H Rme Kme3 V L R D N I Q G]
[1]; peptide modifications: H4R19me1 H4K20me3, binder concentration: 50 nM
  peptide microarray binding signal: 0.0047 ± 0.00026
[1]; peptide modifications: H4R19me1 H4K20me3, binder concentration: 500 nM
  peptide microarray binding signal: 0.00638 ± 0.00038
[2]; peptide modifications: H4R19me1 H4K20me3, binder concentration: 10 nM
  peptide microarray binding signal: 0.0104 ± 0.00011
[2]; peptide modifications: H4R19me1 H4K20me3, binder concentration: 100 nM
  peptide microarray binding signal: 0.0129 ± 0.00048
[3]; [19]
  peptide microarray binding signal: 0.00636 ± 0.00079
[3]; [20]
  peptide microarray binding signal: 0.00867 ± 0.00021
[4]; [19]
  peptide microarray binding signal: 0.0157 ± 0.0041
[4]; [20]
  peptide microarray binding signal: 0.00871 ± 0.00013

## KRHRKVLRDNIQG [H4 16-28 K R H Rme2a Kme3 V L R D N I Q G]
[1]; peptide modifications: H4R19me2a H4K20me3, binder concentration: 50 nM
  peptide microarray binding signal: 0.0152 ± 0.00067
[1]; peptide modifications: H4R19me2a H4K20me3, binder concentration: 500 nM
  peptide microarray binding signal: 0.0166 ± 0.00049
[2]; peptide modifications: H4R19me2a H4K20me3, binder concentration: 10 nM
  peptide microarray binding signal: 0.0209 ± 0.00068
[2]; peptide modifications: H4R19me2a H4K20me3, binder concentration: 100 nM
  peptide microarray binding signal: 0.0392 ± 0.009
[3]; [21]
  peptide microarray binding signal: 0.0145 ± 0.0019
[3]; [22]
  peptide microarray binding signal: 0.00981 ± 0.00045
[4]; [21]
  peptide microarray binding signal: 0.0143 ± 0.0024
[4]; [22]
  peptide microarray binding signal: 0.0104 ± 0.00022
